Values joined by “and” are separate entries in the source; they are usually repeats but may differ in a detail not shown here. Identical values can stand only once. Among all 260,000 compounds or so, about 1,500 (0.58%) were called active. Inconclusive results (about 5%) are left out.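 Rule for the calls: active = inhibition above a set limit at one or more doses, reproduced on every date tested; inconclusive = results disagree between test dates, or hit never tested in dose response; inactive = the rest.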 Only a sample is shown. Measured potencies and affinities stand elsewhere.

In the experiment the target is Virion infectivity factor (Human immunodeficiency virus type 1 group M subtype B (isolate BH10)) + Virion infectivity factor (Human immunodeficiency virus type 1 group M subtype B (isolate BRU/LAI)) + Virion infectivity factor (Human immunodeficiency virus type 1 group M subtype B (isolate PCV12)) + Virion infectivity factor (Human immunodeficiency virus type 1 group M subtype B (isolate HXB2)) + DNA dC->dU-editing enzyme APOBEC-3G (Homo sapiens) (UniProt P69720+P69721+P69722+P69723+Q9HC16). Briefly: HIV-1 Vif–A3G interaction blockers – biochemical, TR-FRET, GST-Vif 1-94, biotin-A3G peptide, dose response retest, primary screen (AID 1117319).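 Note: Vif residues 1-94 fused to GST binding biotinylated APOBEC3G peptide 110-148; 0% = full assay without inhibitor and 100% = GST in place of GST-Vif.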 The conditions noted are these: TR-FRET GST-Vif / biotin-A3G peptide binding; active compounds read high.
For `CCOC(=O)C1CCN(C(=O)C2CCN(S(=O)(=O)c3cccc4nsnc34)CC2)CC1`, the inhibition was -1.01% (inactive). The value for `COc1cc(C(=O)Oc2ccccc2N)cc(OC)c1OC` was -1.18% (inactive); that for `Oc1ccc(N=Nc2ccccc2C(F)(F)F)c2cccnc12` was 9.97% (inactive). `O=Nc1ccc(O)c2ncccc12`: the inhibition is 25.1% (inactive). With `CC(C)Oc1ccccc1C1CC(=O)Nc2c1c(=O)n(C)c(=O)n2C` (centres undefined), the inhibition was 0.23% (inactive). On to `COc1cccc(C2CC(=O)Nc3c2c(=O)n(C)c(=O)n3C)c1OC` (centres undefined), for which the inhibition was 10.5% (inactive).

As for `O=C(CCCC(=O)OCC(F)(F)C(F)F)Nc1ccccc1F`, the inhibition was 0.88% (inactive). Take `O=C(O)C1CCCCC1C(=O)Nc1nc(-c2cccs2)cs1` (centres undefined): the inhibition was -11.2% (inactive). Take `CC(=O)O[C@@H]1[C@@H](OC(C)=O)[C@H](n2ccc3cc([N+](=O)[O-])ccc32)OC[C@@H]1OC(C)=O`: the inhibition was 11.9% (inactive).

Take `CC(=O)OC1COC(n2ccc3cc([N+](=O)[O-])ccc32)C(OC(C)=O)C1OC(C)=O` (centres undefined): the inhibition is -8.03% (inactive). Consider `CCOc1ccc(-c2nc(CSc3nnc(N)s3)cs2)cc1`, for which the inhibition was -2.32% (inactive).

`CC(=O)c1ccc(OC(=O)CCN2c3ccccc3Sc3ccccc32)cc1`: the inhibition is 3.97% (inactive).

Consider `O=C(c1cc(-c2ccco2)on1)N1CCOCC1`, for which the inhibition is 5.5% (inactive). As for `CN1CCN(C(=O)c2cc(-c3ccco3)on2)CC1`, the inhibition was -6.26% (inactive). Turning to `O=C(c1ccc(NS(=O)(=O)c2ccccc2)cc1)N1CCN(Cc2ccc3c(c2)OCO3)CC1`, the inhibition was -2.32% (inactive) and -6.24% (inactive). With `CCc1ccc(N(CC)C(=O)Cc2c(C(=O)O)n(C)c3ccccc23)cc1` the figure was 3.87% (inactive). As to `C=CCOC(=O)C1=C(C)N=C2SCCC(=O)N2C1c1ccc(OC(=O)c2ccco2)cc1` (centres undefined), the inhibition was -4.13% (inactive). For the compound `Cn1c(-c2cnn(-c3ccccc3)c2-n2cccc2)n[nH]c1=S`, the inhibition was -6.44% (inactive). For the compound `CCc1oc(C(=O)O)cc1CN(CC)CC`, the inhibition was 19% (inactive).

Turning to `CCN(CC)Cc1cc(C(C)=O)ccc1O`, the inhibition is 1.01% (inactive). The value for `O=C(COC(=O)c1cc(=O)[nH]c2ccccc12)Nc1nccs1` was 0.86% (inactive); that for `Cc1ccc(C(=O)C2=C(O)C(=O)N(c3ncccn3)C2c2ccc(Cl)cc2)o1` (centres undefined) was -30.5% (inactive); that for `Cc1ccc(C(=O)C2=C(O)C(=O)N(c3ncccn3)C2c2ccc(Br)cc2)o1` (centres undefined) was 10.3% (inactive).

Turning to `Cc1ccc(-n2c(-c3ccccc3)nnc2-c2cccs2)cc1`, the inhibition was -9.97% (inactive). For the compound `O=C(CCc1ccc(S(=O)(=O)NCc2ccccc2)cc1)N1CCN(Cc2ccc3c(c2)OCO3)CC1`, the inhibition was 1.72% (inactive). As to `COC(=O)CCC(=O)OC1(C)C(=O)C=C2C=C(C3CC3)N(C3CCCCC3)C=C2C1=O` (centres undefined), the inhibition was 17.8% (inactive). On to `CN1/C(=C\C(=O)COC(=O)c2ccco2)C(C)(C)c2ccccc21`, for which the inhibition is 3.26% (inactive). As to `CCCCC1=CC2=CC(=O)C(C)(OC(=O)CC)C(=O)C2=CN1CCc1ccccn1` (centres undefined), the inhibition is 21.2% (inactive).

With `COC(=O)CCC(=O)OC1(C)C(=O)C=C2C=C(C3CC3)N(CCc3ccccn3)C=C2C1=O` (centres undefined), the inhibition was -2.65% (inactive). With `COC(=O)CCC(=O)OC1(C)C(=O)C=C2C=C(C3CC3)N(c3cccc(C#N)c3)C=C2C1=O` (centres undefined) the figure was 11.9% (inactive). Regarding `COCCN1C=C2C(=O)C(C)(OC(=O)CCC(=O)OC)C(=O)C=C2C=C1C1CC1` (centres undefined), the inhibition is 10.6% (inactive). As to `CC1(C)CC(=O)CC(C)(C)N1OC(=O)c1ccco1`, the inhibition is 0.85% (inactive). `CCCCC1=CC2=CC(=O)C(C)(OC(=O)CC)C(=O)C2=CN1Cc1ccccc1` (centres undefined): the inhibition is 25% (inactive). In the case of `CCN(CC(=O)NC)S(=O)(=O)c1ccc(Br)cc1`, the inhibition was 0.33% (inactive). With `CCc1ccccc1NC1=NCC(=O)N1Cc1ccc(OC)cc1`, the inhibition is -4.85% (inactive). As for `CCCCCC(O)(c1ccc(OCC)cc1)C(CN1CCOCC1)c1ccccc1` (centres undefined), the inhibition was -5.23% (inactive). With `COc1cccc(NC(=O)CN2C(=O)COc3ccc(S(=O)(=O)N4CCC(C)CC4)cc32)c1` the figure was -1.2% (inactive); with `OCCC1CN(Cc2cccc3nonc23)CCN1Cc1ccsc1` (centres undefined), 21.2% (inactive); with `CC(C)CCNC(=O)C(c1ccco1)N(CC1CCCO1)C(=O)Cn1nnc2ccccc21` (centres undefined), 18.9% (inactive). As for `C=CCN1C=C2C(=O)C(C)(OC(=O)C3CCCC3)C(=O)C=C2C=C1c1ccsc1` (centres undefined), the inhibition is 22.2% (inactive). Turning to `COC(=O)CCC(=O)OC1(C)C(=O)C=C2C=C(C3CC3)N(c3ccccc3)C=C2C1=O` (centres undefined), the inhibition is 21.6% (inactive). As to `COc1ccc(CN2C=C3C(=O)C(C)(OC(=O)C4CCCC4)C(=O)C=C3C=C2c2ccsc2)cc1` (centres undefined), the inhibition was 31% (inactive).

Consider `CCCCC1=CC2=CC(=O)C(C)(OC(=O)CC)C(=O)C2=CN1C1CCCCC1` (centres undefined), for which the inhibition is 18.3% (inactive). `COC/C=C/C1=CC2=CC(=O)C(C)(OC(=O)c3cnc4ccccc4n3)C(=O)C2=CN1C(CO)CO` (centres undefined): the inhibition is 19.5% (inactive).

With `CC1(OC(=O)C2CCCC2)C(=O)C=C2C=C(c3ccsc3)N(CCCCO)C=C2C1=O` (centres undefined), the inhibition was 21.2% (inactive). Take `CCOC(=O)C1=C(COC(=O)Cc2ccccc2)NC(=O)NC1C` (centres undefined): the inhibition is 2.89% (inactive).

Regarding `CCCS(=O)(=O)c1nc(S(=O)(=O)c2ccc(C)cc2)c(N2CCCC2)s1`, the inhibition is -10.9% (inactive). Consider `O=C1C2CC=CCC2C(=O)N1c1ncn[nH]1` (centres undefined), for which the inhibition was 0.84% (inactive). Consider `COc1cccc(OC)c1C(=O)Nc1ccccc1NC(=O)c1c(OC)cccc1OC`, for which the inhibition was -6.67% (inactive).

On to `O=[N+]([O-])c1ccc(/C=N/n2cn[nH]c2=S)cc1`, for which the inhibition was 0.85% (inactive). For `O=S(=O)(NC1CC1)c1ccc(S(=O)(=O)N2CCc3ccccc32)cc1`, the inhibition is 18.3% (inactive). With `COc1cc2c(cc1OC)C1c3ccc(OC)c(OC)c3OCC1(O)C2` (centres undefined) the figure was -4.73% (inactive).

In the case of `CCN(CC(=O)Nc1ccc(OC)cc1)C(=O)c1ccc2c(=O)n3c(nc2c1)CCC3`, the inhibition was -5.14% (inactive). For `O=C1/C(=C\c2cccnc2)SC(=S)N1c1ccc(F)cc1`, the inhibition was 1.49% (inactive).

For the compound `O=C1C(Cc2ccccc2)NC(=S)N1c1ccccc1` (centres undefined), the inhibition was -3.85% (inactive).

Turning to `O=C1/C(=C/c2ccco2)N=C(N2CCCCC2)N1c1ccccc1`, the inhibition is 23.7% (inactive). Regarding `CC1CNC(=S)N(c2ccc(F)cc2)C1=O` (centres undefined), the inhibition was -6.26% (inactive).

On to `CCOc1cccc(/C=C2\NC(=S)N(c3ccccc3)C2=O)c1O`, for which the inhibition was 8.76% (inactive).

With `CN(C)/C=C1\NC(=S)N(c2ccccc2)C1=O`, the inhibition was -8.51% (inactive).

The record behind these values is PubChem BioAssay AID1117319 (Southern Research Institute, 2015).
